Source: PubChem BioAssay (NCI)
About 79,000 compounds went through this panel and 15% of them were active in at least one assay; those are over-represented in the sample as a whole. Unmarked numbers belong to inactive results. Active and inactive are the calls of the source. Rule as the data show it: active = growth inhibition above about 70%; inactive = the rest.

What was measured:
[1] = NCI Yeast Anticancer Drug Screen. Data for the rad52 strain (AID 147);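 also: 0% = growth of vehicle-treated control cultures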; conditions: S. cerevisiae rad52 mutant growth inhibition, hits give high values
Summary of the method: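 Genetically altered yeast (DNA damage repair defect) treated with compound; inhibition calculated relative to vehicle.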

[2] = NCI Yeast Anticancer Drug Screen. Data for the wt1 strain (AID 149);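 also: 0% = growth of vehicle-treated wt1 cultures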; conditions: S. cerevisiae wt1 strain (SPY 50644) growth inhibition, hits give high values
Summary of the method: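 Using yeast strain wt1, compound-induced growth inhibition was determined against vehicle-treated cultures.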

[3] = NCI Yeast Anticancer Drug Screen. Data for the rad50EPP+ strain (AID 151);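 also: 0% = growth of vehicle-treated control cultures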; conditions: S. cerevisiae rad50 mutant strain, hits give high values
Summary of the method: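 Strain rad50EPP+; compound exposure; % growth inhibition vs vehicle.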

[4] = NCI Yeast Anticancer Drug Screen. Data for the mgt1 strain (AID 153); conditions: S. cerevisiae mgt1 mutant growth inhibition, hits give high values
Summary of the method: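 Read-out: yeast growth inhibition vs vehicle control. Strain mgt1, drawn from a panel altered in DNA damage repair or cell cycle control.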

[5] = NCI Yeast Anticancer Drug Screen. Data for the rad50 strain (AID 155);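 also: 0% = growth of vehicle-only cultures of the same strain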; conditions: S. cerevisiae rad50 strain growth inhibition, hits give high values
Summary of the method: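 Relative growth inhibition (compound vs vehicle) was measured in yeast with a defined repair-gene alteration.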

[6] = NCI Yeast Anticancer Drug Screen. Data for the mec2-1 strain (AID 157); conditions: S. cerevisiae mec2-1 strain, hits give high values
Summary of the method: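 Cells of the genetically defined mec2-1 yeast strain are incubated with test compound. Inhibition of growth is calculated against vehicle-treated controls.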

[7] = NCI Yeast Anticancer Drug Screen. Data for the rad14 strain (AID 159);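 also: 0% = growth of vehicle-treated control cultures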; conditions: S. cerevisiae rad14 strain growth inhibition, hits give high values
Summary of the method: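 Screen for anticancer potential: a yeast strain altered in DNA damage repair is grown with compound, and reduced growth is quantified against vehicle controls.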

[8] = NCI Yeast Anticancer Drug Screen. Data for the sgs1 mgt1 strain (AID 161);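 also: 0% = growth of cultures given vehicle only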; conditions: S. cerevisiae sgs1 mgt1 strain, hits give high values
Summary of the method: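 Inhibition of yeast growth, normalised to vehicle-treated controls, is reported for a strain bearing genetic alterations in DNA damage repair.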

[9] = NCI Yeast Anticancer Drug Screen. Data for the CLN2oe strain (AID 163);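 also: 0% = growth of vehicle-only control cultures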; conditions: S. cerevisiae CLN2oe strain, hits give high values
Summary of the method: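 Strain altered in cell-cycle control, incubated with compound; growth compared to solvent-treated controls.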

[10] = NCI Yeast Anticancer Drug Screen. Data for the cln2 rad14 strain (AID 165);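 also: 0% = growth equal to vehicle treated cultures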; conditions: S. cerevisiae cln2 rad14 strain, hits give high values
Summary of the method: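 The screen exposed genetically defined yeast (cln2 rad14) to test compounds and scored growth inhibition relative to vehicle-treated controls.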

[11] = NCI Yeast Anticancer Drug Screen. Data for the bub3 strain (AID 167); conditions: S. cerevisiae bub3 mutant strain, hits give high values
Summary of the method: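 Screening used yeast with an engineered genetic alteration affecting cell cycle control. Compound-exposed cultures were compared with vehicle cultures, and reduced growth was taken as inhibition.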

[12] = NCI Yeast Anticancer Drug Screen. Data for the wt2 strain (AID 169);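 also: 0% = growth of vehicle-treated yeast cultures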; conditions: S. cerevisiae wt2 strain growth inhibition, hits give high values
Summary of the method: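 Steps: yeast strain treated with compound; growth recorded; inhibition calculated relative to cultures given vehicle alone.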

[13] = NCI Yeast Anticancer Drug Screen. Data for the mlh1 strain (AID 171);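 also: 0% = growth of vehicle-treated control cultures of the same strain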; conditions: S. cerevisiae mlh1 strain growth inhibition, hits give high values
Summary of the method: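 Yeast screen: mutant strain plus compound, growth scored against vehicle control wells.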

[14] = NCI Yeast Anticancer Drug Screen. Data for the mlh1 rad18 strain (AID 175); conditions: S. cerevisiae mlh1 rad18 strain growth inhibition, hits give high values
Summary of the method: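 Compound-treated yeast growth, normalised to vehicle controls. Strain bears defined DNA repair mutations.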

[15] = NCI Yeast Anticancer Drug Screen. Data for the rad18 strain (AID 177); conditions: S. cerevisiae rad18 mutant growth inhibition, hits give high values
Summary of the method: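 Inhibition values reflect reduced yeast growth compared with vehicle-treated controls, using a strain engineered with a DNA damage repair defect.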

[16] = NCI Yeast Anticancer Drug Screen. Data for the sgs1 strain (AID 173);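 also: 0% = growth of vehicle-only control cultures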; conditions: S. cerevisiae sgs1 mutant, hits give high values
Summary of the method: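 Inhibition of yeast growth served as the measure. The mutant strain was treated with each compound, and growth was normalised to cultures receiving vehicle alone.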

[17] = at 5.0 µM (retest, dose inferred, filed as 0.5)
[18] = at 50.0 µM (retest, dose inferred, filed as 5.0)

`O=C(NNC(=O)OCC(Cl)(Cl)Cl)OCC(Cl)(Cl)Cl` gave a growth inhibition ([1]; at 1.2 µM) of 0%, a growth inhibition ([1]; at 3.7 µM) of 0% and a growth inhibition ([1]; at 11.0 µM) of 2%. It also gave a growth inhibition ([1]; at 33.0 µM) of 2%, a growth inhibition ([1]; at 100.0 µM) of 31% and a growth inhibition ([2]; at 1.2 µM) of -1%. The growth inhibition ([2]; at 3.7 µM) was -2%, the growth inhibition ([2]; at 11.0 µM) was -3% and the growth inhibition ([2]; at 33.0 µM) was -3%. The growth inhibition ([2]; at 100.0 µM) was 11%, the growth inhibition ([3]; at 1.2 µM) was 0% and the growth inhibition ([3]; at 3.7 µM) was -2%. The growth inhibition ([3]; at 11.0 µM) was -1%, the growth inhibition ([3]; at 33.0 µM) was 0% and the growth inhibition ([3]; at 100.0 µM) was 11%. For the same compound, the growth inhibition ([4]; at 1.2 µM) was 0%, the growth inhibition ([4]; at 3.7 µM) was -4% and the growth inhibition ([4]; at 11.0 µM) was 48%. For the same compound, the growth inhibition ([4]; at 33.0 µM) was 91% (active), the growth inhibition ([4]; at 100.0 µM) was 97% (active) and the growth inhibition ([5]; at 1.2 µM) was -1%. For the same compound, the growth inhibition ([5]; at 3.7 µM) was 0%, the growth inhibition [5, 17] was -12% and the growth inhibition ([5]; at 11.0 µM) was 0%. The growth inhibition ([5]; at 33.0 µM) was 1%, the growth inhibition [5, 18] was 1% and the growth inhibition ([5]; at 50.0 µM) was 20.6%. For the same compound, the growth inhibition ([5]; at 100.0 µM) was 23%, the growth inhibition ([6]; at 1.2 µM) was -6% and the growth inhibition ([6]; at 3.7 µM) was -8%. For the same compound, the growth inhibition [6, 17] was -6%, the growth inhibition ([6]; at 11.0 µM) was -4% and the growth inhibition ([6]; at 33.0 µM) was 4%. It also gave a growth inhibition [6, 18] of 6%, a growth inhibition ([6]; at 50.0 µM) of 20.9% and a growth inhibition ([6]; at 100.0 µM) of 32%. For the same compound, the growth inhibition ([7]; at 1.2 µM) was 1%, the growth inhibition ([7]; at 3.7 µM) was 1% and the growth inhibition ([7]; at 11.0 µM) was 3%. It also gave a growth inhibition ([7]; at 33.0 µM) of 6%, a growth inhibition ([7]; at 100.0 µM) of 26% and a growth inhibition [8, 17] of 0%. The growth inhibition [8, 18] was 96% (active), the growth inhibition ([8]; at 50.0 µM) was 90.3% (active) and the growth inhibition ([9]; at 1.2 µM) was -1%. It also gave a growth inhibition ([9]; at 3.7 µM) of -5%, a growth inhibition ([9]; at 11.0 µM) of -2% and a growth inhibition ([9]; at 33.0 µM) of 9%. It also gave a growth inhibition ([9]; at 100.0 µM) of 38%, a growth inhibition [10, 17] of 4% and a growth inhibition [10, 18] of 11%. It also gave a growth inhibition ([10]; at 50.0 µM) of -12.9%, a growth inhibition ([11]; at 1.2 µM) of -3% and a growth inhibition ([11]; at 3.7 µM) of -8%. For the same compound, the growth inhibition [11, 17] was -5%, the growth inhibition ([11]; at 11.0 µM) was -6% and the growth inhibition ([11]; at 33.0 µM) was -4%. The growth inhibition [11, 18] was 7%, the growth inhibition ([11]; at 50.0 µM) was 6.9% and the growth inhibition ([11]; at 100.0 µM) was 20%. It also gave a growth inhibition ([12]; at 1.2 µM) of -2%, a growth inhibition ([12]; at 3.7 µM) of -4% and a growth inhibition ([12]; at 11.0 µM) of 29%. The growth inhibition ([12]; at 33.0 µM) was 89% (active), the growth inhibition ([12]; at 100.0 µM) was 96% (active) and the growth inhibition ([13]; at 1.2 µM) was -1%. For the same compound, the growth inhibition ([13]; at 3.7 µM) was -2%, the growth inhibition ([13]; at 11.0 µM) was 20% and the growth inhibition ([13]; at 33.0 µM) was 88% (active). The growth inhibition ([13]; at 100.0 µM) was 96% (active), the growth inhibition [14, 17] was -1% and the growth inhibition [14, 18] was 3%. The growth inhibition ([14]; at 50.0 µM) was 0.3%, the growth inhibition ([15]; at 1.2 µM) was -1% and the growth inhibition ([15]; at 3.7 µM) was 0%. It also gave a growth inhibition ([15]; at 11.0 µM) of 3%, a growth inhibition ([15]; at 33.0 µM) of 13% and a growth inhibition ([15]; at 100.0 µM) of 53%.

Work on `O=C(COc1ccc(Cl)cc1Cl)NO` yielded a growth inhibition ([1]; at 1.2 µM) of -5%, a growth inhibition ([1]; at 3.7 µM) of 0% and a growth inhibition ([1]; at 11.0 µM) of 8%. It also gave a growth inhibition ([1]; at 33.0 µM) of 28%, a growth inhibition ([1]; at 100.0 µM) of 69% and a growth inhibition ([2]; at 1.2 µM) of -6%. The growth inhibition ([2]; at 3.7 µM) was -7%, the growth inhibition ([2]; at 11.0 µM) was -10% and the growth inhibition ([2]; at 33.0 µM) was -1%. The growth inhibition ([2]; at 100.0 µM) was 66%, the growth inhibition ([3]; at 1.2 µM) was -5% and the growth inhibition ([3]; at 3.7 µM) was 0%. The growth inhibition ([3]; at 11.0 µM) was 12%, the growth inhibition ([3]; at 33.0 µM) was 35% and the growth inhibition ([3]; at 100.0 µM) was 79% (active). The growth inhibition ([4]; at 1.2 µM) was -5%, the growth inhibition ([4]; at 3.7 µM) was -5% and the growth inhibition ([4]; at 11.0 µM) was -5%. It also gave a growth inhibition ([4]; at 33.0 µM) of 4%, a growth inhibition ([4]; at 100.0 µM) of 58% and a growth inhibition ([5]; at 1.2 µM) of -4%. It also gave a growth inhibition ([5]; at 3.7 µM) of -4%, a growth inhibition [5, 17] of -138% and a growth inhibition ([5]; at 11.0 µM) of 10%. The growth inhibition ([5]; at 33.0 µM) was 50%, the growth inhibition [5, 18] was 46% and the growth inhibition ([5]; at 50.0 µM) was 96.5% (active). The growth inhibition ([5]; at 100.0 µM) was 77% (active), the growth inhibition ([6]; at 1.2 µM) was 1% and the growth inhibition ([6]; at 3.7 µM) was -1%. For the same compound, the growth inhibition [6, 17] was -46%, the growth inhibition ([6]; at 11.0 µM) was 11% and the growth inhibition ([6]; at 33.0 µM) was 43%. For the same compound, the growth inhibition [6, 18] was -14%, the growth inhibition ([6]; at 50.0 µM) was 98.4% (active) and the growth inhibition ([6]; at 100.0 µM) was 98% (active). It also gave a growth inhibition ([7]; at 1.2 µM) of -1%, a growth inhibition ([7]; at 3.7 µM) of 3% and a growth inhibition ([7]; at 11.0 µM) of 7%. For the same compound, the growth inhibition ([7]; at 33.0 µM) was 46%, the growth inhibition ([7]; at 100.0 µM) was 98% (active) and the growth inhibition [8, 17] was -58%. For the same compound, the growth inhibition [8, 18] was 15%, the growth inhibition ([8]; at 50.0 µM) was 59.1% and the growth inhibition ([9]; at 1.2 µM) was -3%. It also gave a growth inhibition ([9]; at 3.7 µM) of -2%, a growth inhibition ([9]; at 11.0 µM) of 1% and a growth inhibition ([9]; at 33.0 µM) of 14%. It also gave a growth inhibition ([9]; at 100.0 µM) of 63%, a growth inhibition [10, 17] of -60% and a growth inhibition [10, 18] of -22%. For the same compound, the growth inhibition ([10]; at 50.0 µM) was 30.5%, the growth inhibition ([11]; at 1.2 µM) was -9% and the growth inhibition ([11]; at 3.7 µM) was -9%. It also gave a growth inhibition [11, 17] of -67%, a growth inhibition ([11]; at 11.0 µM) of 2% and a growth inhibition ([11]; at 33.0 µM) of 24%. For the same compound, the growth inhibition [11, 18] was 10%, the growth inhibition ([11]; at 50.0 µM) was 88% (active) and the growth inhibition ([11]; at 100.0 µM) was 74% (active). It also gave a growth inhibition ([16]; at 1.2 µM) of -3%, a growth inhibition ([16]; at 3.7 µM) of 1% and a growth inhibition ([16]; at 11.0 µM) of 3%. For the same compound, the growth inhibition ([16]; at 33.0 µM) was 48%, the growth inhibition ([16]; at 100.0 µM) was 98% (active) and the growth inhibition [14, 17] was -118%. It also gave a growth inhibition [14, 18] of -32%, a growth inhibition ([14]; at 50.0 µM) of 67.1% and a growth inhibition ([15]; at 1.2 µM) of -3%. The growth inhibition ([15]; at 3.7 µM) was 4%, the growth inhibition ([15]; at 11.0 µM) was 9% and the growth inhibition ([15]; at 33.0 µM) was 19%. For the same compound, the growth inhibition ([15]; at 100.0 µM) was 66%.
